# Several values for one entry are separate records, joined by “and”; a condition that tells them apart may be missing. Identical values can stand only once. Records with an inconclusive call do not appear. Entries that show only a call come without a potency. Activity calls are given as the source filed them. The call rests on the fitted dose curve; in most records, active means well fitted inhibition curve with a large enough effect; inconclusive means small, poorly fitted or top-dose-only effect; inactive means no such curve, though single readings can be large or run the other way.
# Assay: Primary qHTS for inhibitors of nuclear receptor binding SET domain protein 2 (NSD2) in an RCH-ACV wild type WT cells (2C) (AID 1645877); further: nearly all actives have a fitted effect of over 70% in size
# Settings: RCH-ACV (leukaemia line) NSD2 WT (2C) viability, CellTiter-Glo, 72 h; series mostly up to 44.9 µM
# Potency means the concentration at half of the fitted maximal effect.
row,SMILES,Potency
1,COc1ccc(C(=O)CC(=O)c2ccc(C(C)(C)C)cc2)cc1,inactive
2,Oc1c(Cl)cc(Cl)c2cccnc12,3.32 µM (active)
3,COc1ncnc(NS(=O)(=O)c2ccc(N)cc2)c1OC,inactive
4,OC(Cn1cncn1)(Cn1cncn1)c1ccc(F)cc1F,inactive
5,CCCc1cc(C(N)=S)ccn1,inactive
6,CCOC(=O)[C@H](CCc1ccccc1)N[C@H]1CS[C@H](c2cccs2)CN(CC(=O)O)C1=O,inactive
7,COc1ccc(-c2ccc3cc(C(=O)O)ccc3c2)cc1C12CC3CC(CC(C3)C1)C2,inactive
8,CN(C)c1ccc(C(=C2C=CC(=[N+](C)C)C=C2)c2ccc(N(C)C)cc2)cc1,42.2 nM (active) and 263 nM (active)

# Reference: PubChem BioAssay (NCATS)
